eIF4H inh: inhibitors of RNA binding by human eIF4H | Q15056 | inhibition, % at 35 µM | hit rate 0.94% among 290,000 | eIF4H fluorescence polarization binding assay;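 note: calls also rest on retests at 20 µM and on dose response follow-up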
PHOSPHO1 block: inhibitors of human PHOSPHO1 phosphatase | AID 1565 | hit rate 1.1% among 290,000 | recombinant PHOSPHO1, absorbance phosphatase assay | Q8TCT1 | inhibition, % at 13.3 µM; in the data active = inhibition above about 60%
Target sequence (Q8TCT1 whole entry, looked up): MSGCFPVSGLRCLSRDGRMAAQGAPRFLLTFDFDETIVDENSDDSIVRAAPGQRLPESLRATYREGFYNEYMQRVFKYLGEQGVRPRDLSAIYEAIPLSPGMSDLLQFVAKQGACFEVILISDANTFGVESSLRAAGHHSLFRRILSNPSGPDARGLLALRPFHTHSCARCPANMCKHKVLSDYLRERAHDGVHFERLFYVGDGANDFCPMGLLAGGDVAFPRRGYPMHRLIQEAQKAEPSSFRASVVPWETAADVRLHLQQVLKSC
PABP1 MLLE inh: blocks PAM2 peptide binding to the PABP1 MLLE domain | P11940 | AID 588489 | inhibition, % at 20 µM | hit rate 0.36% among 360,000 | GST-MLLE / FITC-PAM2 fluorescence polarization; in the data active = inhibition above about 35%, passing the limit was not always enough;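 note: plate controls were DMSO wells with GST-MLLE for no effect and wells lacking GST-MLLE protein for full effect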
ABCB6 inh MLPCN: inhibitors of human ABC transporter ABCB6; AID 602162; fluorescence ratio to DMSO, % at 10 µM; K562-ABCB6 porphyrin accumulation, flow cytometry, 1 h; active compounds read low; hit rate 0.19% among 360,000; Q9NP58;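 active = fluorescence ratio to DMSO below 75%, the collection mean minus 3 SD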;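 note: signal is porphyrin accumulated inside mitochondria; 100% equals median channel fluorescence of DMSO control wells; lower ratio means ABCB6 inhibition with less porphyrin fluorescence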
AI-2 QS mod: Vibrio harveyi AI-2 quorum sensing modulation; Vibrio harveyi JMH597 AI-2 luminescence/OD600 ratio, 9 h; active compounds read low; strain lacks LuxN and CqsS sensors; 0 = neutral-control median; activity change, % at 7.5 µM; hit rate 0.4% among 300,000; in the data active = activity change below about -75%, passing the limit was not always enough;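 note: luminescence divided by OD600 gain over 9 h not by final OD600 alone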
PABP polyA inh: blocks human PABP binding to poly(A) RNA; hit rate 1% among 290,000; fluorescence polarization; calls only at 35 µM; P11940;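 note: calls also rest on retests at 20 µM and on dose response follow-up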
Starred values were filed as active, the others as inactive; i = inactive; ? = inconclusive; . = not tested or not shown; + = active, no number. In the library only some 2.6% were active in any assay of this set; here they are far more common. Unless noted, the rule behind the calls is not given here.

SMILES | eIF4H inh | PHOSPHO1 block | PABP1 MLLE inh | ABCB6 inh MLPCN | AI-2 QS mod | PABP polyA inh
CC(=O)Nc1cncc(-c2ccccc2F)n1 | . | . | 2.2 | 94.0 | . | .
CCOC(=O)[C@]12CCCC=C1N(Cc1ccc(Cl)cc1Cl)C(=O)[C@H](CC(=O)N1CCOCC1)C2 | . | . | . | 95.0 | . | .
CCN(CC)CCCNc1cc(C(F)(F)F)c(C#N)c2nc3ccccc3n12 | 75.9 | . | 24.4 | 103.0 | 7.4 | +
COC(=O)[C@]12CCCCC=C1N(Cc1ccccc1)C(=O)[C@H](CC(=O)N1CCN(C(=O)c3ccco3)CC1)C2 | . | . | . | 92.0 | . | .
CCOC(=O)C1=CCN(S(=O)(=O)c2ccc(C)cc2)C1c1cccc(Br)c1 (stereo not given) | . | . | 3.7 | 95.0 | . | .
O=C(CSc1nnc(-c2ccccc2)n1Cc1ccco1)NCc1ccc2c(c1)OCO2 | 0.1 | 60.0* | -54.0 | 101.0 | 8.3 | i
O=C(CCc1ccccc1)NNC(=S)NC(=O)c1ccccc1 | 12.5 | 53.4 | 21.8 | 96.0 | -308.8* | i
O=C(NC(=S)Nc1ccc2c(c1)OCCO2)c1ccccc1F | 2.4 | 47.1 | 6.6 | 98.0 | 13.1 | i
O=C(O)C1OC(Oc2c(-c3ccc(O)c(O)c3)oc3cc(O)cc(O)c3c2=O)C(O)C(O)C1O (stereo not given) | 76.5* | 6.0 | . | . | 16.5 | +
CCCCNS(=O)(=O)c1cccc(NC(=O)[C@H]2C[C@H](O)[C@@H](CO)O2)c1 | . | . | 5.0 | 96.0 | . | .
COCCn1nnnc1C(c1cc2c(C)cc(C)cc2[nH]c1=O)N1CCCCCC1 (stereo not given) | -2.2 | -17.9 | 17.8 | 96.0 | 11.0 | i
O=C1c2ccc3c4c(ccc(c24)C(=O)N1CCCCO)C(=O)N(CCCCO)C3=O | ? | 9.1 | 63.7* | 107.0 | 19.4 | i
Cc1ccc(S(=O)(=O)c2cc3c(=O)n4ccccc4nc3n(Cc3ccco3)c2=N)cc1C | 67.4* | -4.0 | . | . | 11.1 | +
CCCOc1ccc2nc(C)c(CCC)c(SC(=N)N)c2c1 | -7.4 | 66.8* | 25.4 | 95.0 | 8.1 | i
CC(=O)c1ccc(OC2(C)CCN(Cc3ccc4c(c3)OCCO4)C2)cc1 (stereo not given) | . | . | -10.3 | 92.0 | . | .
CC12CCC(=O)C=C1CCC1C2CCC2(C)C1CC[C@]2(O)C(=O)CO (stereo not given in full) | -8.0 | 67.6* | 7.4 | 97.0 | 24.6 | i
Cc1ccc2c([N+](=O)[O-])c(C)ccc2n1 | -5.6 | 65.2* | 2.4 | 96.0 | 20.2 | i
CCOC(=O)C1=CCN(S(=O)(=O)c2ccccc2F)C1c1ccc(F)cc1 (stereo not given) | . | . | 5.5 | 96.0 | . | .
O=C(O)CCN1C(=O)/C(=C\c2ccc(-c3nc4ccccc4s3)o2)SC1=S | 101.3* | 94.5* | -78.6 | 82.0 | 12.3 | +
COc1cccc(NC(=S)NCc2ccc3c(c2)cc(C)n3C)c1 | -8.6 | 32.0 | 7.0 | 98.0 | 26.0 | i
CCNC(=O)C1(C)CCCN(Cc2ccc(Oc3ccccc3)cc2)C1 (stereo not given) | . | . | 8.4 | 95.0 | . | .
CCC(c1nnnn1CC1CCCO1)N(CCCO)Cc1cc2cccc(C)c2[nH]c1=O (stereo not given) | -11.5 | 26.3 | 25.0 | 100.0 | 17.1 | i
CCOC(=O)c1cc2c(=O)n3ccccc3nc2n(Cc2ccco2)c1=NC(=O)c1ccccc1OC | 51.3* | 16.2 | 3.0 | 90.0 | 23.3 | i
Cc1[nH]c2ccccc2c1C1=NNC(=Nc2ccc(F)cc2)SC1 | + | -13.5 | -143.0 | 102.0 | 41.3 | +
C[C@@H]1CNC(=O)c2c(C(=O)NCC(=O)OC(C)(C)C)ncn21 | . | . | 3.0 | 97.0 | . | .
SMILES | eIF4H inh | PHOSPHO1 block | PABP1 MLLE inh | ABCB6 inh MLPCN | AI-2 QS mod | PABP polyA inh
CCN(Cc1ccccc1)C(c1cc2cc(C)cc(C)c2[nH]c1=O)c1nnnn1CCOC (stereo not given) | -1.6 | 2.6 | 11.9 | 97.0 | 9.9 | i
O=C(CCN1C(=O)/C(=C\c2ccco2)SC1=S)Nc1ccc(C(=O)O)c(O)c1 | . | 29.8 | -7.5 | 94.0 | 25.9 | .
COc1ccc(CCCNC(=O)C2(C)Cc3c(-c4cccc(C(N)=O)c4)ccnc3O2)cc1 (stereo not given) | . | . | -0.9 | 82.0 | . | .
CC(=O)Nc1ccc(S(=O)(=O)/N=C2/NC(=O)/C(=C\c3ccco3)S2)cc1 | 88.3* | 9.4 | -1.4 | 99.0 | 13.4 | +
CC(Cc1ccccc1)C(=O)N[C@@H](CO)Cc1ccccc1 (stereo not given in full) | + | 13.3 | -2.1 | 94.0 | 22.8 | +
CN(C)c1ccc(-c2ccnc3c2CC(C)(C(=O)NCC2CCOCC2)O3)cc1 (stereo not given) | . | . | 17.9 | 102.0 | . | .
O=C(c1ccc(F)cc1)N1CCOCC1 | -6.9 | 47.1 | 9.3 | 101.0 | 7.4 | i
O=C(NCc1cnn(-c2ccc(F)cc2)c1)C1CCC(=O)N(C2CC2)C1 (stereo not given) | -4.0 | 61.0* | 4.1 | 97.0 | 21.3 | i
O=C(CCN1C(=O)/C(=C/c2ccco2)SC1=S)Nc1ccc(O)cc1C(=O)O | 100.6* | 43.7 | 11.2 | 100.0 | 19.4 | +
CC1(C(=O)NC2CCCC2)CCC(=O)N1CCOc1ccccc1 (stereo not given) | . | . | 9.7 | 100.0 | . | .
CCCCCCC(=O)Nc1nc(C)c(-c2csc(Nc3ccccc3OC)n2)s1 | 1.6 | 79.2* | -0.1 | 100.0 | 34.9 | i
CC1=C(C(=O)N2CCCCCC2)CC(CC(=O)NCCc2ccccn2)C(=O)N1Cc1ccc(C(C)(C)C)cc1 (stereo not given) | . | . | . | 102.0 | . | .
O=C(NCc1n[nH]c(=S)n1-c1ccc(Br)cc1)c1ccc(S(=O)(=O)N2CCOCC2)cc1 | -5.8 | 76.6* | -8.1 | 94.0 | 19.4 | i
CC(=O)Nc1ccc(NC(=O)C2Cc3c(-c4cccc(NC(C)=O)c4)ccnc3O2)cc1 (stereo not given) | . | . | -1.4 | 97.0 | . | .
O=C1COc2ccc(N3C(=O)C=CC3=O)cc2N1 | 1.1 | 1.5 | . | . | -80.7* | i
O=C(O)c1ccc(COc2ccc3ccccc3c2/C=C2/NC(=O)N(Cc3ccc(F)cc3)C2=O)cc1 | 18.3 | 45.4 | -9.4 | 98.0 | . | i
Cc1nn(C)cc1CN(C)C(=O)c1cc(COc2ccc(F)cc2F)on1 | -10.2 | 64.2* | -11.7 | 95.0 | 9.5 | i
COc1ccc(OC)c(S(=O)(=O)N2CCN(c3ccccc3OC)CC2)c1 | 1.1 | 29.9 | 16.4 | 98.0 | 12.1 | i
COn1c2c(c3c4nonc4ccc31)CCCC2 | 25.8 | 7.1 | 24.1 | 103.0 | 15.2 | +
O=[N+]([O-])c1cc(/C=N/Nc2nc3ccccc3[nH]2)c(O)cc1O | 80.5* | 8.5 | . | . | -63.3 | +
Cc1cccc(CN2C(=O)N/C(=C/c3ccc(C)s3)C2=O)c1 | 68.8* | 25.7 | -73.8 | 110.0 | 51.7 | +
CCN(CC)C(=O)C1=C(C)N(Cc2ccc(OC)cc2)C(=O)C(CC(=O)NC2CC2)C1 (stereo not given) | . | . | 6.9 | 96.0 | . | .
CCCCn1c(N)c(NCc2ccccc2)c(=O)[nH]c1=O | -0.1 | 16.8 | 17.5 | 98.0 | -6.5 | i
CCOCCCNc1nc(C)nc2c1nnn2Cc1c(F)cccc1Cl | -2.1 | 64.7* | -1.8 | 94.0 | 27.0 | i
CCc1nc2c(OCCn3cccc3)cccn2c1N(C)C(=O)c1ccc(C)cc1 | . | . | -5.3 | 97.0 | . | .
